Most compounds without a hit are left out; they make up all but 2.1% or so of the library.
HNF4A DNA FP: change in binding of human HNF4 alpha to DNA | P41235 | HNF4a-FITC DNA binding, fluorescence polarization, 1 h | activity change, % at 10 µM | actives 0.3% (n = 360,000) | AID 1224865; in the data active means activity change above about 30%, passing the limit was not always enough
TPT1 inhibitor: C. albicans TPT1 enzyme inhibition | inhibition, % at 5 µM | actives 0.81% (n = 300,000) | AID 1962 | recombinant caTPT1, FP RNA substrate dephosphorylation;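 active means inhibition above the mean of all tested compounds plus 3 SD, set per screening campaign, cut at about 24% in these data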;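 further: plate controls were DMSO alone for no effect and ferristatin control at 100 nM for full effect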
Myeloid diff MLP: myeloid differentiation induction; ER-HoxA9 myeloid progenitors, lysozyme-GFP differentiation, flow cytometry; calls only at 10 µM; actives 1% (n = 360,000); AID 624256;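 active means normalized GFP-positive differentiation at or above the plate's own cutoff, the solvent-only control mean plus 3 SD; inconclusive means no clear call, values can overlap the other calls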;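 further: cells exposed to compound for four days before flow analysis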
Rpn11 block: inhibitors of human proteasome Rpn11; human 26S proteasome, Ub4-pepOG fluorescence polarization; 20S core pre-blocked with epoxomicin; AID 588493; O00487; actives 0.59% (n = 360,000); inhibition, % at 20 µM;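 active means inhibition at 20 µM, scaled to each plate's controls, above about 33%, limit read from the data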
Target sequence (O00487 whole entry, looked up): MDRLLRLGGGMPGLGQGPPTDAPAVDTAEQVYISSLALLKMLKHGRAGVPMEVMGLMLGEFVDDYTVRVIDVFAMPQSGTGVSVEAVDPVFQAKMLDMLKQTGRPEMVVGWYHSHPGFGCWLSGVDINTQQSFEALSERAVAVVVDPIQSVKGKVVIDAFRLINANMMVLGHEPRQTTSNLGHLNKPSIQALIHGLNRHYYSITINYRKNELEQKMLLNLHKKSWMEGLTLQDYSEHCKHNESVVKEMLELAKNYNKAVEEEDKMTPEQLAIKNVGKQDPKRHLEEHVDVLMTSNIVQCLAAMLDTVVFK
An asterisk follows results filed as active; i = inactive; ? = inconclusive; / = no result shown; + = active, no number.

SMILES	HNF4A DNA FP	TPT1 inhibitor	Myeloid diff MLP	Rpn11 block
OCCCc1nc2n(n1)C(c1ccccc1Cl)C=C(c1cccs1)N2 (configuration not stated)	22	24*	i	-25
N=C1S/C(=C\c2cccc3ccccc23)C(=O)N1c1ccc(F)cc1	1	3	+	2
Clc1ccc(CON/C=N/c2ncnc3sccc23)c(Cl)c1	-1	-3	i	-1
Cc1cc(NC(=O)CC2CCCC2)ccc1Br	2	-1	i	1
O=C(Oc1cccc2cccnc12)c1cccs1	5	2	+	-4
CC(C)NC1CCC(Nc2ccnc3cc(Cl)ccc23)CC1 (configuration not stated)	0	/	+	3
CCCCOc1ccc(-c2nc(/C=N/c3nccs3)c(O)o2)cc1	2	5	i	9
COc1ccccc1NC(=O)c1ccc(S(=O)(=O)NCc2ccco2)cc1	3	0	i	-5
Cc1cccn2c(=O)c3cc(C(=O)NC4CCCCC4C)n(C)c3nc12 (configuration not stated)	-3	-4	+	-2
CC1(C)N=C(N)N=C(N)N1c1ccc(OCC(=O)N2CCOCC2)c(Cl)c1	2	/	+	4
COc1cccc(/C=C/C(=O)OCC(=O)c2c(N)n(C)c(=O)n(C)c2=O)c1	-1	/	i	-5
COc1ccc(Br)cc1/C=N/NC(=O)c1ccc(COc2ccc3c(c2)CCC3)o1	-1	-5	+	3
COc1ccc(-n2c(COc3ccccc3)nnc2SCC(N)=O)cc1	-1	1	i	-13
COc1ccc(C(=O)/C=C/c2cn(CN3CCN(C)CC3)c3ccccc23)cc1	9	15	i	19
Clc1ccc(C2=NN(c3ccccc3)C(c3ccco3)C2)cc1 (configuration not stated)	-2	3	i	-2
CC(C)(C)C(=O)/C=c1\s/c(=C\c2ccc(-c3ccc([N+](=O)[O-])cc3)o2)c(=O)n1CC(=O)NC(N)=O	96	104*	+	/
Cc1cc(C)c(C)c(S(=O)(=O)N2CCN(C(=O)c3cc(=O)[nH]c4ccccc34)CC2)c1C	1	-4	+	-2
NC(Cc1ccc(C(F)(F)F)cc1)c1csc(NC(=O)Nc2ccccc2Oc2ccccc2)n1 (configuration not stated)	-5	/	+	8
CN(C)CCNC(=O)c1sc2nc(-c3ccccc3)cc(C(F)(F)F)c2c1N	10	6	+	25
O=C(N/N=C/c1ccccc1Br)c1cccc(S(=O)(=O)N2CCOCC2)c1	1	/	i	-7
COc1ccc(-n2nnnc2C(c2ccccc2OC(F)(F)F)N2CCN(C/C=C/c3ccccc3)CC2)cc1 (configuration not stated)	-1	/	+	11
CC(=O)c1cccc(CN2CCN(C(C)C)C(CCO)C2)c1 (configuration not stated)	0	-3	i	-10
O=C(N/N=C/c1cn(-c2ccccc2)nc1-c1cc2ccccc2o1)c1ccncc1	4	-1	+	1
O=C(NCc1ccccc1)C1C(c2ccc3c(c2)OCO3)=Nc2ccccc2N1C(=O)c1ccccc1 (configuration not stated)	2	/	i	/
CCN1C(=O)c2cccc3c(NS(=O)(=O)c4ccc(NC(C)=O)cc4)ccc1c23	-5	-2	i	-2
SMILES	HNF4A DNA FP	TPT1 inhibitor	Myeloid diff MLP	Rpn11 block
CCOC(=O)/C(C#N)=C/c1cc(C)n(-c2ccccc2)c1C	-1	4	i	-1
O=C(NCc1ccccc1)C(c1c(F)cccc1Cl)N(C(=O)c1csnn1)C1CC1 (configuration not stated)	1	0	i	3
CCOC(=O)C1CCCN(c2nc3ccccc3nc2C(C#N)C(=O)NCc2ccccc2)C1 (configuration not stated)	-1	18	i	-2
CC1CCCCC1NC(=O)c1cc2c(=O)n3ccccc3nc2n1C (configuration not stated)	0	0	i	-8
CCOC(=O)N1CCN(C(=O)CSc2ccc3nnc(-c4ccncc4)n3n2)CC1	-6	8	i	-4
Cc1ccc(S(=O)(=O)N(C)c2ccc3c(ncn3C)c2[N+](=O)[O-])cc1	-2	1	i	7
CCN(CC)c1ccc2c(C)cc(=O)oc2c1	-2	/	i	3
O=C(Oc1c(Cl)cc(Cl)c2cccnc12)N1CCOCC1	3	0	i	4
Cc1ccc2c(c1C)NC(C(=O)O)C1CC=CC21 (configuration not stated)	-52	26*	i	34
CC[C@]12c3[nH]c4ccccc4c3CCN1C(=O)C(CC(=O)NCCCn1ccnc1)C[C@@H]2C(=O)N1CCN(C(=O)C2CC2)CC1 (some centres not stated)	2	/	+	2
Cc1[nH]c2ccccc2c1C(=O)C(C)OC(=O)c1ccc(NC(=O)CC#N)cc1 (configuration not stated)	7	4	+	18
Cc1ccc(C(=O)C(C)[n+]2cccc(C(N)=O)c2)cc1 (configuration not stated)	3	0	i	0
FC(F)(F)c1ccc(N2CCOCC2)c(Nc2nc3ccccc3n3cnnc23)c1	30*	0	i	2
CCOC(=O)C1CCC(CN(Cc2ccccc2C)S(=O)(=O)c2ccc([N+](=O)[O-])cc2)CC1 (configuration not stated)	0	-3	+	-6
CC1(C)C(/C=C/C=C/C=C/C=C2\N(CCCCS(=O)(=O)O)c3ccc4ccccc4c3C2(C)C)=[N+](CCCCS(=O)(=O)[O-])c2ccc3ccccc3c21	-25	75*	i	27
CC(C)c1ccc(OCc2cccc(C(=O)N/N=C/c3cccnc3)c2)cc1	-1	1	+	6
COc1cccc(OCCNC(=O)c2cccc(OC)c2)c1	-1	-3	i	5
CCOc1cc(C2C(C#N)=C(N)SC(N)=C2C#N)ccc1OCCN1CCOCC1	4	46*	i	19
CC(=O)NC(c1cc(Cl)c2ccccc2c1O)C(C)C (configuration not stated)	0	/	+	2
CC(=O)N1c2ccccc2N(Cc2ccc(C)cc2C)C(=O)C1(C)C	2	-7	+	7
O=C(Nc1cccc(S(=O)(=O)NC2=NCCCCC2)c1)c1cc(-c2ccco2)nc2ccccc12	-33	2	i	41*
CCOC(=O)c1c(C)[nH]c(C(=O)COC(=O)c2[nH]c(C)c(C(C)=O)c2C)c1C	2	-5	+	1
CC1(C)CN(C2CCCCC2)C(=O)[C@H]1CC(=O)Nc1ccccc1	1	/	i	2
O=C(/C=C/c1cc[n+](CC(=O)c2ccc3cccc4c3c2CC4)cc1)c1ccc2cccc3c2c1CC3	178	49*	+	119*
O=C(Nc1ccc(Cl)cc1)N[C@H]1CC[C@H](CCn2cc(-c3ccccc3F)nn2)O[C@@H]1CO	0	/	i	/

High-throughput results: PubChem BioAssay, several laboratories
